Most compounds without a hit are left out; they make up all but 21% or so of the library.
ELG1 DNA repair: ELG1-dependent DNA repair inhibition | HEK293T ELG1-luciferase reporter, luminescence, 16 h; DNA damage induced by 5-fluorouridine | Potency, µM (titrated, usually from 46.1 µM), inactives show top-dose activity change, negative = inhibition, usual class: inhibitors | 2.3% of 330,000 active | AID 504467; further: potency means the concentration at half of the fitted maximal effect; nearly all actives have a fitted effect of over 55% in size
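DMSO vehicle served as the neutral condition. Each well held 2,000 cells given 5-fluorouridine plus compound; after 16 hr at 37 °C/5% CO2, ONE-Glo was added and luciferase measured 30 min later.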
Gal4-VP16 FLuc: inhibits Gal4-VP16 luciferase reporter, ROR gamma counter-screen; AID 2546; Drosophila S2 Gal4-VP16 UAS-luciferase, luminescence, 20 h; 3.5% of 310,000 active; Potency, µM (highest dose often 53.6 µM), for the others: at the highest dose activity, negative = inhibition, actives largely listed as inhibitors;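 further: Gal4-VP16 expression switched on by copper sulfate through the metallothionein promoter; potency means the concentration at half of the fitted maximal effect; nearly all actives have a fitted effect of over 50% in size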
DT40 TDP1 CPT: growth inhibition of DT40 Tdp1-/-;hTDP1 cells with camptothecin (screen for TDP1 inhibitors); chicken DT40 Tdp1-/-;hTDP1 cells + 20 nM CPT, ATP luminescence, 48 h; Potency, µM (series often up to 46.2 µM), inactives show at the top dose activity change, negative = growth inhibition, actives largely listed as inhibitors; 12% of 420,000 active; AID 686979; further: potency means the concentration at half of the fitted maximal effect; nearly all actives have a fitted effect of over 55% in size
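Chicken DT40 Tdp1-/- cells complemented with human TDP1, 400 cells/well, exposed to compounds plus 20 nM camptothecin for at least 48 h at 37 C; viability read as ATP content by CellTiter-Glo luminescence.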
IL1B secr inh: inflammasome signaling inhibition, IL-1 beta readout. AID 743279. THP-1 LPS/ATP IL-1B secretion, AlphaLISA, 16 h; active compounds read low. 4.7% of 360,000 active. activity change, % at 57.5 µM; in the data active means activity change below about -50%; inconclusive means mostly about -30% to -49%
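THP-1 cells pretreated 1 hr with compounds (up to 57.5 uM final), then stimulated with LPS (250 ng/mL final) plus ATP (1.25 mM final); secreted IL-1B measured by AlphaLISA after 16 hr, decreased signal indicating inhibition.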
TDP1 cell noCPT: qHTS for Inhibitors of human tyrosyl-DNA phosphodiesterase 1 (TDP1): qHTS in cells in absence of CPT | 15% of 420,000 active | DT40 Tdp1-/- hTDP1 cells, no CPT, ATP luminescence, 48 h | Potency, µM (top dose mostly 46.2 µM), without a hit: at the top dose activity change, negative = growth inhibition, usual class: inhibitors; further: potency means the concentration at half of the fitted maximal effect; nearly all actives have a fitted effect of over 55% in size
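Chicken DT40 Tdp1-/- cells stably complemented with human TDP1 were seeded at 400 cells/well with DMSO in place of 20 nM camptothecin. After compound pinning, cells grew at least 48 hr at 37 °C; viability read by CellTiter-Glo luminescence.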
RORgamma inh: inhibitors of mouse ROR gamma transcriptional activity | P51450 | 5.4% of 310,000 active | Drosophila S2 Gal4-RORgamma UAS-luciferase reporter, 20 h | AID 2551 | Potency, µM (doses to about 53.6 µM), without a hit: top-dose activity change, negative = inhibition, hits mostly inhibitors; further: potency means the concentration at half of the fitted maximal effect; nearly all actives have a fitted effect of over 60% in size
Target sequence (P51450 whole entry, looked up, the tested form may be a part): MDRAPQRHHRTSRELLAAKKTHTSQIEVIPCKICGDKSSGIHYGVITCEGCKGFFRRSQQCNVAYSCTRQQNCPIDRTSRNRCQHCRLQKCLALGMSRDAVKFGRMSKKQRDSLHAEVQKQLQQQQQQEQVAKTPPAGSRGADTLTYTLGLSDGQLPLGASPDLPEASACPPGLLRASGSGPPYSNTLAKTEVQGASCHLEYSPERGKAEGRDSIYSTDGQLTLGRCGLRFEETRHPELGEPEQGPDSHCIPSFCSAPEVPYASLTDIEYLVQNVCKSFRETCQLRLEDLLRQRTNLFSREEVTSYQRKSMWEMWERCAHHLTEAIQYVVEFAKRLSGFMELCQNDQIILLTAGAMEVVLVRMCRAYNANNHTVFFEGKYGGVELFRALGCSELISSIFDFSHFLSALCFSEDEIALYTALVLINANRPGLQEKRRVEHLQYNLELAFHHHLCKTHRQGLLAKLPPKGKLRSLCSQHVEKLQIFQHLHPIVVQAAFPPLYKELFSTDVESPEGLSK
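Luminescence from a UAS-regulated Photinus luciferase reporter in stably transfected Drosophila Schneider cells is measured; decreased signal marks ROR gamma inhibition. Fusion expression is induced by 700 uM copper sulfate for 20 hr.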
* marks the source's active call; other numbers are inactive results; ? = inconclusive; · = not tested or not shown; [ ] = dose if it differs, or a comment. Unless noted, the call rests on the fitted dose curve; in most records, active means well fitted curve in the direction sought with a large enough effect; inconclusive means small, poorly fitted or top-dose-only effect, or another doubt; inactive means no such curve, though single readings can be large; an effect the other way counts as inactive or inconclusive. On the % scale 0 is the no-effect control and ±100 the full control effect.

SMILES | ELG1 DNA repair | Gal4-VP16 FLuc | DT40 TDP1 CPT | IL1B secr inh | TDP1 cell noCPT | RORgamma inh
O=C(Nc1cccc(S(=O)(=O)C(F)(F)F)c1)[C@H]1C[C@H](O)[C@@H](CO)O1 | · | · | -12.5% | 6.7 | -4.4% | ·
COc1ccc(/C=C2\C(=O)NC(=O)c3ccccc32)cc1OC | · | · | 1.64µM* | 51.2 | 1.46µM* | ·
N#Cc1ccccc1COC(=O)c1cc(S(=O)(=O)N2CCOCC2)ccc1F | · | · | 8.2% | ? | 1.2% | ·
COc1cc(C(O)c2nc(-c3ccc4ccccc4c3)cs2)ccc1F (stereo unspecified) | · | · | 23.1µM* | -16.8 | 20.6µM* | ·
CN1C(=O)[C@H]2[C@@H](c3ccc(C(F)(F)F)cc3)N[C@]3(CCCN(Cc4ccc(C(F)(F)F)cc4)C3=O)[C@H]2C1=O | · | · | 23.1µM* | -4.4 | 18.4µM* | ·
O=C(Cn1cc([N+](=O)[O-])ccc1=O)NCC(=O)Nc1ccc(F)c(F)c1F | 5.7% | · | 10.0% | -1.5 | -29.5% | ·
COc1ccc(NC(=O)CCCn2c(=O)c3sccc3n(Cc3ccc(C)cc3C)c2=O)cc1 | ? | -0.3% | 20.6µM* | -29.7 | 16.4µM* | 11.5%
CCCC(C(=O)Nc1ccc(S(=O)(=O)N2CCCC2)cc1)c1ccccc1 (stereo unspecified) | ? | · | 20.6µM* | -22.9 | ? | ·
CC(C)c1cc(-c2nc(-c3ccc(Cl)cc3)no2)n[nH]1 | · | · | 20.6µM* | · | 20.6µM* | ·
CCOC(=O)c1cc2c(=O)n3ccccc3nc2n(C(C)C)c1=NC(=O)c1c(-c2c(F)cccc2Cl)noc1C | 5.8µM* | -8.2% | 8.2µM* | -3.1 | 8.2µM* | 1.7%
Cn1c(=O)c2c(nc(SCC(=O)Nc3ccc(F)cc3)n2Cc2ccccc2F)n(C)c1=O | · | · | -22.7% | · | ? | ·
Cc1oc(-c2ccc(Cl)cc2)nc1CN1CCC(C(=O)N2CCc3ccccc3C2)CC1 | ? | 9.3% | 23.1µM* | -10.2 | 18.4µM* | -2.9%
CCOc1ccc(CNC(=O)c2ccc3c(Cl)c4c(nc3c2)CCCC4)cc1 | · | · | 20.6µM* | · | -67.9% | ·
CCOC(=O)c1c(C)[nH]c(C)c1C(=O)Cn1nnc(-c2ccccc2C)n1 | -16.9% | 1.4% | 14.6µM* | 10.4 | ? | 16.5%
Cc1ccc2c(CN3CCOCC3)cc(=O)oc2c1C | 8.4% | 2.8% | 9.2% | 4.6 | -2.9% | -8.1%
Cc1ccc(C)c2[nH]c(=O)c(CN(CCCN(C)C)C(=O)NCc3ccccc3)cc12 | -11.1% | -9.1% | ? | ? | 23.1µM* | 10.6%
CCOc1ccc(Sc2cc(C(=O)NCc3ccccc3Cl)c3ccccc3n2)cc1 | · | · | ? | · | 13µM* | ·
CC(C)c1cccc(-c2ccc3c(c2)S(=O)(=O)c2cccc(C(=O)NC4CCCC4)c2C3=O)c1 | -2.6% | · | ? | 14.0 | -16.8% | ·
Cn1nc(C(=O)N2CCN(c3cccc(Cl)c3)CC2)c2c1-c1ccccc1S(=O)(=O)C2 | -20.7% | -10.6% | 18.4µM* | -22.1 | ? | 26.8%
COc1ccccc1N1CCN(C(=O)NCc2ccc(Cl)cc2)CC1 | -0.6% | -0.7% | -8.1% | -21.7 | ? | 8.6%
C[C@H]1CN([C@@H](C)CO)C(=O)CCCn2nncc2CO[C@H]1CN(C)S(=O)(=O)c1ccc(F)cc1 | · | · | -3.3% | 29.4 | -3.5% | ·
CCc1ccc(NC(=O)N2CCOc3ccc(Cl)cc32)cc1 | · | · | -18.9% | · | 13µM* | ·
CN(Cc1ccccc1)S(=O)(=O)c1cccc(C(=O)O)c1 | ? | -1.0%[10 µM] | 4.4% | 0.0 | -4.5% | -14.5%
CCc1ccc(NC(=O)NCc2ccccn2)cc1 | ? | 7.5% | -2.5% | 0.0 | 4.2% | -29.6%
O=C(Cc1ccc(F)cc1)Nc1cccc(S(=O)(=O)N2CCCC2)c1 | ? | · | -3.4% | -7.5 | -21.8% | ·
SMILES | ELG1 DNA repair | Gal4-VP16 FLuc | DT40 TDP1 CPT | IL1B secr inh | TDP1 cell noCPT | RORgamma inh
CCOC(=O)CCCCCC(=O)Nc1ccc2c(c1)C(=O)N([C@H](C)CO)C[C@H](C)[C@H](CN(C)C(=O)C1CCCCC1)OCCCC[C@@H](C)O2 | · | · | ? | 20.3 | 20.6µM* | ·
CCCN1CCN(CCNC(=O)Nc2cc(OC)cc(OC)c2)CC1 | · | · | -17.4% | · | 2.6% | ·
CCOc1ccc(-n2c(C)nc3c(cnn3-c3ccc(Cl)cc3)c2=O)cc1 | ? | -2.4% | -11.9% | 24.5 | -21.2% | -2.3%
CC(C)(C)NS(=O)(=O)c1ccc(CCC(=O)Nc2cc(Cl)ccc2Oc2ccccc2)cc1 | ? | -2.9% | ? | -63.2* | ? | -4.4%
COc1cc(/C=N/NC(=O)CNC(=O)c2ccncc2)ccc1O | 3.4% | -5.1% | 7.5% | 10.8 | 16.0% | -2.8%
O=C(N/N=C/c1cccc(Oc2ccccc2)c1)c1cccc(Br)c1 | ? | ? | ? | 5.5 | 20.6µM* | 10µM*
CCN1CCN(Cc2ccc(NC(=O)c3ccc(C)c(NC(=O)c4cc(-c5ccc(Br)cc5)n[nH]4)c3)cc2C(F)(F)F)CC1 | ? | ? | ? | -57.5* | ? | ?
CC(C)(C)S(=O)N1Cc2cc(=O)n(Cc3ccccc3)c(CCO)c2[C@@H]1CCO (stereo partly specified) | · | · | -5.7% | 12.4 | -0.2% | ·
COc1ccc(/C=C/C(=O)Nc2ccc(OC)nc2)cc1 | -4.4% | 0.2% | -1.1% | ? | ? | 2.3%
